Shown are actives, neighbours in structure and some others; about 9.5% of the full set was active somewhere.
Tau fluor cs: counter-screen for tau fibril formation inhibitors. tau K18 P301L Alexa594 fluorescence, heparin fibrillization. Potency, µM (doses to about 57.7 µM), for inactives: top-dose activity change, negative = decrease. actives 0.93% (n = 280,000). AID 1463; also: nearly all actives have a fitted effect of over 55% in size
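Human tau K18 P301L (15 uM unlabeled, 0.24 uM Alexa 594-labeled) in 100 mM sodium acetate pH 7 with 20 uM heparin, 6 hr at 37 C. ThT 30 uM added, 1 hr ambient; Alexa 594 FP and total fluorescence read at 555/632 nm.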
HPGD inh: HPGD (human) dehydrogenase inhibition; Potency, µM, for the others: at the top dose activity change, negative = inhibition, hits mostly inhibitors; AID 894; purified HPGD, NADH fluorescence kinetic, PGE2 substrate; actives 4.3% (n = 150,000); active = well fitted inhibition curve with a large enough effect, not every such curve was filed as active; inconclusive = small, poorly fitted or top-dose-only effect, or another doubt; inactive = no such curve, though single readings can be large or run the other way
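20 nM HPGD preincubated 15 min at room temperature with compound in 50 mM Tris-HCl pH 8, 0.01% Tween 20. Started with 1 mM NAD+ and 30 uM prostaglandin E2; NADH fluorescence (360/450 nm) read 5 times over 30-s intervals, last minus first.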
Tau FP inhib: blocks human tau fibril formation measured by polarization | actives 0.39% (n = 280,000) | AID 1468 | P10636 | K18 P301L tau heparin fibrillization, Alexa594 FP, 6 h | Potency, µM (titrated, usually from 57.7 µM), for the others: at the top dose activity, negative = inhibition, most hits filed as inhibitors; also: nearly all actives have a fitted effect of over 55% in size
Target sequence (P10636 561-689 P618L limits assumed): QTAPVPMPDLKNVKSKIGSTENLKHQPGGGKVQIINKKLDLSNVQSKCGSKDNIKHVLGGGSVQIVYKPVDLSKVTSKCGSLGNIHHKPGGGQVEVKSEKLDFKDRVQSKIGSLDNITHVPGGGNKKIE
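Read-out: fluorescence polarization of Alexa 594-labeled tau (0.24 uM), 555 nm excitation, 632 nm emission. Mixtures held 15 uM unlabeled K18 P301L, compound and 20 uM heparin, pH 7 acetate buffer, incubated 6 hr at 37 C.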
ALDH1A1 inh: blocks purified human ALDH1A1 activity. AID 1030. Potency, µM (top dose mostly 75.3 µM), without a hit: top-dose activity, negative = inhibition, usual class: inhibitors. Purified ALDH1A1, NADH fluorescence, propionaldehyde substrate. P00352. actives 7.3% (n = 220,000); active = well fitted inhibition curve with a large enough effect, not every such curve was filed as active; inconclusive = small, poorly fitted or top-dose-only effect, or another doubt; inactive = no such curve, though single readings can be large or run the other way;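 also: plate controls were no enzyme wells and a reference inhibitor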
Target sequence (P00352 whole entry, looked up): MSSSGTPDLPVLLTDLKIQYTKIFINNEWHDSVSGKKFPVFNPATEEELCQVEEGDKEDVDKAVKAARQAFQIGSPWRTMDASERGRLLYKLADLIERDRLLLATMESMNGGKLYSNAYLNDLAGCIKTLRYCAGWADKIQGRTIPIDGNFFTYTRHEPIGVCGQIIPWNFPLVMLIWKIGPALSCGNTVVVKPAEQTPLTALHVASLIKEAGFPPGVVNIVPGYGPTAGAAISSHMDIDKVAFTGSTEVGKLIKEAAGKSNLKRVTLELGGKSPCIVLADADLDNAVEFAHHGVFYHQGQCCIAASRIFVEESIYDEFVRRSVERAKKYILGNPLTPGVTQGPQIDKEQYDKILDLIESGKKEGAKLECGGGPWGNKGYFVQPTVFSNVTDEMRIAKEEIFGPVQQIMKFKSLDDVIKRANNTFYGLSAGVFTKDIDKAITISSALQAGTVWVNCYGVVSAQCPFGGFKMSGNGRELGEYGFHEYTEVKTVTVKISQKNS
NPSR antag: neuropeptide S receptor (human) antagonism, cAMP | Q6W5P4 | CHO-NPSR cells, cAMP TR-FRET, antagonist mode | Potency, µM (top dose mostly 38.3 µM), inactives show at the top dose activity change, negative = inhibition, actives largely listed as inhibitors | actives 1% (n = 220,000); also: nearly all actives have a fitted effect of over 50% in size
Tau fibril ThT: blocks human tau fibril formation measured by thioflavin T; P10636; recombinant tau K18 P301L (four-repeat tau fragment), heparin-induced fibrillization, ThT fluorescence; Potency, µM (titrated, usually from 57.4 µM), without a hit: at the top dose activity, negative = inhibition, usual class: inhibitors; actives 2.1% (n = 270,000); AID 1460; also: nearly all actives have a fitted effect of over 55% in size
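In this qHTS, human K18 P301L tau is incubated with compound and heparin for 6 hr at 37 C, and Thioflavin T fluorescence then reports fibril load.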
Starred values were filed as active, the others as inactive; ? = inconclusive; . = no result shown; [ ] = dose if it differs, or a comment. Unless noted, calls follow the shape of the dose curve; as a rule, active = well fitted curve in the direction sought with a large enough effect; inconclusive = small, poorly fitted or top-dose-only effect, or another doubt; inactive = no such curve, though single readings can be large; an effect the other way counts as inactive or inconclusive. Unless noted, % is scaled to controls: 0 for no effect and ±100 for the full control effect; potency is read from the fitted curve at half-maximal effect.

SMILES	Tau fluor cs	HPGD inh	Tau FP inhib	ALDH1A1 inh	NPSR antag	Tau fibril ThT
CC1C/C(=C\c2cccnc2)C(=O)/C(=C/c2cccnc2)C1 (stereo unspecified)	-15.7%	-9.7%	?	-11.2%	-31.2%	7.08µM*
Cc1c(C)c2c(c(C)c1O)CC[C@@](C)(CCC[C@@H](C)CCC[C@@H](C)CCCC(C)C)O2	-7.8%	-11.4%	2.9%	6.7%	.	-6.9%
C=C(C)C(=O)Nc1nnc(-c2ccccc2C)s1	-7.2%	.	-5.9%	7.94µM*	-2.3%	2.7%
Cc1ccc(S(=O)(=O)NCCc2ccc(S(N)(=O)=O)cc2)cc1	-9.2%	-6.7%	-1.3%	25.1µM*	-4.7%[46.1 µM]	-5.9%
COC(=O)c1ccc(C(NC(=O)OCc2ccccc2)/C(C)=C/[C@@H](C)C(=O)NCc2nc3ccccc3s2)cc1 (stereo partly specified)	-18.4%	-7.6%	2.1%	-9.9%	.	-16.7%
CCOC(=O)Cn1c(=O)n(C2CCCCC2)c2nc(-c3ccc(Cl)cc3)nc(C(N)=O)c21	-4.4%	.	-4.7%	.	.	4.4%
CC1(C)CC(=O)C2=C(C1)OC(N)=C(C#N)C2c1cccs1 (stereo unspecified)	-23.3%	.	?	22.4µM*	6.6%	?
Cc1nc(CSc2nnc3scc(-c4ccc(Cl)cc4)n23)cs1	-4.6%	-22.4%	1.8%	?	-0.7%[46.1 µM]	-4.5%
CCNC(=O)CCC(N)C(=O)O (stereo unspecified)	-5.3%	-4.1%	5.1%	5.7%	.	-2.0%
Cc1ccc(C2C(C#N)=C(N)SC(N)=C2C#N)c(C)c1	-2.4%	?	7.4%	?	-9.8%[46.1 µM]	-6.4%
Cc1ccc(S(=O)(=O)N2CCOCC2)cc1C(=O)N1CCOCC1	-2.4%	-5.1%	2.5%	-9.4%	-5.8%[46.1 µM]	-10.8%
Cc1ccc(C(=O)CC2(O)C(=O)N(Cc3ccccc3)c3ccccc32)c(C)c1 (stereo unspecified)	-23.7%	.	?	.	.	?
CCn1c(CNc2ccc(C)cc2C)nnc1SCC(=O)N1CCCc2ccccc21	-6.7%	-11.1%	1.7%	7.08µM*	-18.8%[46.1 µM]	-9.7%
CC1(C)CC(=O)C(Sc2ccccc2)=C(O)C1	4.8%	.	-4.2%	20µM*	-19.0%	-9.0%
O=C(COc1c(Br)cc(Br)c2cccnc12)N1CCCCC1	-6.5%	.	-2.7%	?	-49.9%	?
c1ccc(CCNc2ncnc3scc(C4COc5ccccc5O4)c23)cc1 (stereo unspecified)	-16.8%	-15.6%	-4.7%	0.0562µM*	?	?
CCSC1=N/C(=C\c2ccc(-c3ccccc3[N+](=O)[O-])o2)C(=O)S1	?	-19.1%	?	0.316µM*	-25.2%[46.1 µM]	5.01µM*
COC(=O)c1ccc2c(=O)n(CCCCCC(=O)NCCc3ccccc3)c(=O)[nH]c2c1	10.2%	.	-11.8%	.	.	4.0%
C[C@H](NC(=O)OC(C)(C)C)c1nnc(SCc2c(F)cccc2Cl)o1	-17.2%	.	-1.1%	.	.	-9.5%
COc1c(O)ccc(/C=C(\C#N)c2nc3ccccc3[nH]2)c1[N+](=O)[O-]	?	28.2µM*	8.7%	-0.7%	2.0%	7.08µM*
COC(=O)C(CC(C)C)NC(=O)C(N)Cc1ccccc1 (stereo unspecified)	1.8%	-1.6%	-5.4%	10.2%	11.7%[46.1 µM]	3.3%
NS(=O)(=O)c1ccc(Nc2nc(-c3cccc([N+](=O)[O-])c3)cs2)cc1	?	.	-0.1%	-11.1%	-47.4%	?
CSc1nnc(-c2ccccc2)c(-c2ccccc2)n1	-7.7%	.	-10.7%	.	?	-1.8%
CN(C)C(=O)c1ccc(-c2nc(N(C)Cc3ccco3)c3ccccc3n2)cc1	-19.0%	12.6µM*	3.2%	?	.	?
COc1ccccc1C(=O)N/C(=C\c1ccccc1)C(=O)NC(C)C(=O)O (stereo unspecified)	24.6%[2.34 µM]	.	7.1%[2.34 µM]	7.8%	-12.7%	6.0%
SMILES	Tau fluor cs	HPGD inh	Tau FP inhib	ALDH1A1 inh	NPSR antag	Tau fibril ThT
O=C(Cc1cccs1)N/N=C/C(Cl)=C/c1ccccc1	2.8%	.	-2.1%	?	-8.0%	1.7%
COC(=O)c1cc(NC(=O)c2cc(-c3ccc(OC)cc3)oc2C(F)(F)F)ccc1N1CCOCC1	8.91µM*[quencher]	.	?	.	-14.6%	.
COc1ccc(Cl)cc1-n1c(C)cc(C=O)c1C	-5.3%	14.1µM*	0.8%	12.6µM*	-14.2%[46.1 µM]	-3.7%
O=C(CCSCc1cccc(Cl)c1)N1CCN(c2ccc(Cl)cc2)CC1	-14.3%	.	9.5%	.	.	?
COc1ccc(N2CCN(C(=O)Cc3c(C(=O)O)c(C)cn3C)CC2)cc1	-5.9%	.	-2.3%	.	.	-5.9%
Cc1ccc(-n2nnc(-c3nc(-c4cccs4)no3)c2N)c(C)c1	0.8%	.	-10.9%	.	.	6.2%
CCCc1cc(=O)[nH]c(SCC(=O)N2CCN(S(=O)(=O)c3ccc(C)cc3)C2)n1	-11.3%	-0.5%	-1.5%	-10.5%	-13.5%[46.1 µM]	-12.7%
O=C(N/N=C/c1coc2ccccc2c1=O)c1ccccc1	-6.4%	.	-0.2%	3.98µM*	-9.0%	-13.2%
CCN(CC)S(=O)(=O)N1CCC(C(=O)NCc2ccc(C)cc2)CC1	5.0%	-9.3%	-1.6%	4.47µM*	1.7%[46.1 µM]	6.3%
O=C(O)c1ccccc1N/N=C/C1=C(N2CCOCC2)C(=C\c2ccccc2)/CC1	?	.	-8.3%	.	?	10µM*
CC(=O)N[C@H](c1ccccc1)[C@@]1(C)C[C@@H]1[C@@H](C)C(=O)Nc1ccc2ccccc2c1	-17.6%	-6.3%	-1.0%	?	.	-9.7%
COc1ccc(C(=O)OCC(=O)c2c(N)n(C)c(=O)n(C)c2=O)cc1OC	-0.6%	.	-5.2%	2.8%	-3.9%	-0.2%
COc1c(OC)c(O)c2c(=O)cc(-c3c(O)cccc3O)oc2c1OC	?	.	1.9%	?	-3.8%	?
Cc1ccc(C2C=C(c3ccccc3)Nc3nc(NS(C)(=O)=O)nn32)cc1 (stereo unspecified)	-9.2%	.	-14.2%	.	.	?
COC(=O)c1cc(C(=O)OC)cc(N2C(=O)CC(Sc3nc(C)cc(C)n3)C2=O)c1 (stereo unspecified)	-1.9%	-9.0%	-4.7%	12.6µM*	-4.0%[46.1 µM]	-3.0%
CCOC(=O)c1c(-c2ccc(C)o2)csc1NC(=O)CN1CCC(C(N)=O)CC1	-6.7%	.	-0.4%	25.1µM*	-6.7%	-11.3%
O=C1C(=O)N(CCN2CCOCC2)C(c2ccccn2)/C1=C(/O)c1ccccc1 (stereo unspecified)	-13.3%	-20.4%	-10.1%	3.55µM*	1.7%[46.1 µM]	?
COC(=O)c1cc(C(=O)OC)cc(N2C(=O)CC(NNC(=O)c3ccc(C)cc3)C2=O)c1 (stereo unspecified)	-4.6%	14.1µM*	3.6%	1.7%	8.3%	0.1%
CCOC(=O)c1sc(NC(=O)c2nc3ncccn3n2)c(C(=O)OC(C)C)c1C	-5.4%	.	5.0%	.	.	1.7%

Screening data deposited in PubChem BioAssay by National Center for Advancing Translational Sciences (NCATS).
